A selection: hits, their analogues and other compounds. The true share with any hit is near 12%.
HP1b chromo inh = blocks HP1-beta chromodomain binding to methylated histone tails; AlphaScreen HP1-beta / biotin-H3K9me3 peptide binding; Potency, µM (top dose mostly 114 µM), for inactives: top-dose activity change, negative = inhibition, actives largely listed as inhibitors; actives 0.56% (n = 390,000); AID 540317; also: nearly all actives have a fitted effect of over 70% in size
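AlphaScreen: HP1-beta (50 nM) preformed 30 min with biotin-H3(1-18)K9me3 peptide (50 nM) in PBS pH 7.4, 0.01% Tween-20. Compound added for 30 min at RT, then streptavidin donor/nickel chelate acceptor beads (10 ug/mL) for 30 min.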
Sfp inh = blocks B. subtilis Sfp PPTase activity; actives 3.5% (n = 310,000); Biochemical Sfp PPTase activity, qHTS; Potency, µM, without a hit: largest response in the series, negative = inhibition, most hits filed as inhibitors; Q9F4F7;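 also: the enzyme is Sfp with the accession as filed and its product quenches rhodamine fluorescence; 0% = enzyme reaction without inhibitor and -100% = no enzyme wells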
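Step 1, compound plus 15 nM Sfp-PPTase, 15 min, room temperature. Step 2, add rhodamine-CoA (5 uM) and BHQ-2-YbbR (12.5 uM). Step 3, read 525/598 nm fluorescence at 0 and 30 min.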
G9a block = G9a (human) methyltransferase inhibition; Q96KQ7; G9a H3K9 monomethylation, AlphaScreen, 2 h; Potency, µM (highest dose often 102 µM), for the others: at the highest dose activity, negative = inhibition, hits mostly inhibitors; actives 8.8% (n = 350,000); also: % is scaled to controls: 0 for no effect and ±100 for the full control effect; nearly all actives have a fitted effect of over 75% in size
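Compounds were preincubated with 20 nM G9a for 15 min, after which biotinylated H3K9 peptide (500 nM) and SAM (20 uM) started a 2 h room-temperature reaction. Monomethylated product was quantified by antibody-based AlphaScreen chemiluminescence.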
BAZ2B block = BAZ2B (human) inhibition; Q9UIF8; AlphaScreen BAZ2B-H3K14Ac peptide displacement; Potency, µM (titrated, usually from 114 µM), for inactives: at the top dose activity change, negative = inhibition, hits mostly inhibitors; actives 4.4% (n = 360,000); also: % is scaled to controls: 0 for no effect and ±100 for the full control effect; nearly all actives have a fitted effect of over 60% in size
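Protein-peptide AlphaScreen: BAZ2B 50 nM, b-H3K14Ac 50 nM, 1x PBS pH 7.4 + 0.01% Tween-20. Preincubation 30 min RT; cpd 30 min RT (top 110 uM); beads 20 min RT, light-protected.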
JMJD2A Tudor inh = blocks the human JMJD2A Tudor domain; O75164; AlphaScreen JMJD2A-Tudor / H3K4me3 peptide binding; Potency, µM (titrated, usually from 114 µM), for inactives: top-dose activity change, negative = inhibition, most hits filed as inhibitors; actives 4.4% (n = 390,000); AID 504339; also: % is scaled to controls: 0 for no effect and ±100 for the full control effect; nearly all actives have a fitted effect of over 50% in size
The depositor's hits bear a star; u = inconclusive; x = not tested or not shown; [ ] = dose if it differs, or a comment. Calls follow the shape of the dose curve; as a rule, active = well fitted curve in the direction sought with a large enough effect; inconclusive = small, poorly fitted or top-dose-only effect, or another doubt; inactive = no such curve, though single readings can be large; an effect the other way counts as inactive or inconclusive. Potency is read from the fitted curve at half-maximal effect.

SMILES | HP1b chromo inh | Sfp inh | G9a block | BAZ2B block | JMJD2A Tudor inh
O=C(Nc1nc(-c2ccccn2)cs1)c1ccc([N+](=O)[O-])o1 | u | 16µM* | 6.3µM* | 20µM* | 22µM*
Cc1ccccc1-c1nc(N(C)C)c2ccccc2n1 | x | 17% | 9%[0.501 µM] | x | x
Cc1cc(-c2nc3c4c5c(sc4[nH]c(=O)n3n2)CCC5)c(C)o1 | u | 28µM* | u | 50µM* | u
Oc1[nH]c(=S)sc1/C=C1\C(c2ccccc2)=Nc2ccccc21 | -14% | -13% | 2.5µM* | u | 16µM*
CCNC(=S)NNC(=S)NCc1ccccc1 | 6% | 56µM* | 10µM* | -27% | 1.3µM*
CN(Cc1ccccc1)C(=O)c1ccco1 | 39% | 9% | -23% | -17% | -12%
COCCCN1CN=C(Nc2nc3ccccc3o2)NC1 | 3% | -25% | u | -5% | 13µM*
O=C(CSCc1ccc(F)cc1)N1CCN(c2ccccc2F)CC1 | 47% | x | 10%[59 µM] | -3% | -1%
COc1cc(Cl)c(C)cc1NC(=O)COC(=O)CCc1nc2ccccc2c(=O)[nH]1 | 22% | x | 13µM* | 8% | -12%
Cc1nn(-c2ccc(F)cc2)c(-n2cccc2)c1C(=O)N1CCN(c2ccc(F)cc2)CC1 | 22% | x | -35%[59 µM] | u | -24%
O=c1c(O)c(-c2ccccc2)oc2cccc(O)c12 | x | 12% | x | x | x
Cc1[nH]c(=O)c(C#N)c(C)c1CCC(=O)Nc1cc(S(C)(=O)=O)ccc1Cl | -3% | -6% | u | -2% | -18%
CN(C)c1ncc2nc(-c3ccc(Cl)cc3)c(=O)n(C3CC3)c2n1 | x | -2% | 4%[12.7 µM] | x | x
Cc1ccc(C(=O)NNC(=O)CSc2nnc3c(n2)[nH]c2ccc(F)cc23)cc1 | -41% | u | x | u | 20µM*
CCOC(=O)c1cnc2ccc(C)cc2c1Nc1ccc(N2CCOCC2)cc1 | 22µM* | -19% | 40µM* | 35µM* | 28µM*
Cc1ccccc1-c1cncnc1NC1CCNCC1 | x | 1% | x | x | x
COc1ccc(-n2ncc3c(=O)n(CC(=O)Nc4ccc5c(c4)OCCO5)cnc32)cc1 | 25% | -28% | -2%[59 µM] | 9% | -6%
CC1=NN(c2ccccc2)C(=O)C1N=Nc1ccc(C)cc1 (stereo not drawn) | x | 9% | u | u | x
COC(=O)c1cc(C(=O)Nc2cc(C)ccn2)cc([N+](=O)[O-])c1 | 17% | -12% | 50µM* | -9% | -18%
CC(=O)Nc1ccc(NC(=O)C(C)OC(=O)CN2C(=O)C3CCCCC3C2=O)cc1 (stereo not drawn) | 28% | x | u | 12% | -14%
COc1ccc(CC(=O)Nc2ccc(S(=O)(=O)Nc3cc(C)on3)cc2)cc1OC | 12% | 19% | 0% | 11% | -6%
CC(C)c1ccc(NC(=O)CSC2=Nc3ccccc3C3=NC(CCC(=O)NCc4ccco4)C(=O)N23)cc1 (stereo not drawn) | 34% | x | 8%[59 µM] | 1% | -5%
Cc1cc(NCCO)nc(-n2nc(C)cc2C)n1 | 43% | 0% | u | 14% | -8%
COc1ccc(-n2nc(C(=O)N3CCN(c4ccccc4OC)CC3)c3c4ccccc4n(C)c3c2=O)cc1Cl | 62% | x | 31%[59 µM] | x | -10%
Cc1ccc2c(CC(=O)N(Cc3ccc(N(C)C)cc3)Cc3ccco3)coc2c1C | u | x | 8.9µM* | 8.9µM* | 13µM*
SMILES | HP1b chromo inh | Sfp inh | G9a block | BAZ2B block | JMJD2A Tudor inh
COc1cccc(-c2nnc(SCc3ccc(C#N)cc3)n2Cc2ccco2)c1 | 10% | u | 35µM* | -29% | u
NC(=O)CCCCC(=O)OCCCc1cccs1 | 4% | 18% | -6%[59 µM] | u | 89µM*
CCCOC(=O)c1c(NC(=O)C2c3ccccc3Oc3ccccc32)sc2c1CCCC2 | -13% | x | -19%[59 µM] | -19% | -35%
O=C(c1cc(C2CC2)on1)N1CCCC(N2CCN(c3cccc(C(F)(F)F)c3)CC2)C1 (stereo not drawn) | 8%[57 µM] | 6% | 79µM* | -35% | -26%
O=[N+]([O-])c1cc2c(cc1/C=N\NS(=O)(=O)c1ccccc1)OCO2 | 23% | -17% | 4µM* | -5% | -11%
CC(C)[C@H](NC(=O)c1ccc(F)cc1)C(=O)N(C)Cc1cccs1 | 18% | x | 14%[12.7 µM] | -4% | -9%
N#CCCN(Cc1cccnc1)C(=S)NCc1ccco1 | 2% | 25µM* | 20µM* | -15% | -2%
Oc1ccc(/C=N/n2cnn(Cc3ccccc3Cl)c2=S)c(O)c1 | -31% | 14µM* | 3.2µM* | -29% | u
Cn1c(=O)c(-c2cccs2)nc2cnc(OCc3ccccc3)nc21 | x | 7% | -4%[0.501 µM] | x | x
Cc1ccc(S(=O)(=O)N2CCCCC2)cc1C(=O)NCC1CCCO1 (stereo not drawn) | 18% | 16% | 19% | -2% | 2%
COc1cc(C(=S)N2CCOCC2)ccc1OC(=O)c1ccccc1 | 13% | -3% | 40µM* | -26% | -10%
O=C(Nc1ccc2nc(-c3ccco3)c(-c3ccco3)nc2c1)NC1CC1 | 35µM* | 5µM* | u | 11µM* | 20µM*
CCOc1ccc(Nc2ccc([N+](=O)[O-])c3nonc23)cc1 | 13µM* | -19% | 25µM* | 14µM* | 35µM*
O=c1cc(-c2ccccc2O)oc2cc(O)ccc12 | x | -4% | x | x | x
Cc1ccc(-n2nnnc2SCC(=O)Nc2ccc(N3CCN(C)CC3)cc2)c(C)c1 | 55% | -7% | 50µM* | u | 7%
COc1cc(-c2nc3sccn3c2Nc2cccc(C)c2)ccc1O | u | x | 11µM* | 13µM* | 45µM*
NS(=O)(=O)c1ccc(N=Cc2c(O)c3ccccc3oc2=O)cc1 | 34% | 7% | u | -18% | -8%[11.4 µM]
CCCC/C=C/C(NC(=O)OCc1ccccc1Cl)c1ccccc1 (stereo not drawn) | x | 28% | x | x | x
CCc1ccc(-c2nn(CC(=O)Nc3ccccc3C)c3c2cnc2ccc(C)cc23)cc1 | -9% | x | 13%[59 µM] | -11% | -20%
CN(C)C(=S)Nc1ccc2c(c1)OCO2 | -35% | 22µM* | 8.9µM* | -22% | -3%
Cc1c(C(=O)O)sc2ncnc(N3CCCCC3C)c12 (stereo not drawn) | 25% | 1% | 0%[12.7 µM] | 9% | -2%
COCc1[nH]c(=S)[nH]c(=O)c1C | 36% | 79µM* | u | -21% | -23%
O=C(CSc1ccccn1)Nc1cccc([N+](=O)[O-])c1 | -1% | -26% | 11µM* | -15% | -25%

Source: PubChem
